The text below walks through data of paper PMC4336329 (PLoS ONE, 2015).

The whole screen tested about 310,000 compounds, of which about 14,000 (4.5%) showed an effect of 50% or more. The effect is printed as a negative number. This excerpt belongs to a sample that is enriched for strong results.
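Further: peak tail current of the secondary pulse compared with the same well before compound.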

Chain of human ether-à-go-go-related gene (hERG) potassium channel (Q12809 whole entry, looked up): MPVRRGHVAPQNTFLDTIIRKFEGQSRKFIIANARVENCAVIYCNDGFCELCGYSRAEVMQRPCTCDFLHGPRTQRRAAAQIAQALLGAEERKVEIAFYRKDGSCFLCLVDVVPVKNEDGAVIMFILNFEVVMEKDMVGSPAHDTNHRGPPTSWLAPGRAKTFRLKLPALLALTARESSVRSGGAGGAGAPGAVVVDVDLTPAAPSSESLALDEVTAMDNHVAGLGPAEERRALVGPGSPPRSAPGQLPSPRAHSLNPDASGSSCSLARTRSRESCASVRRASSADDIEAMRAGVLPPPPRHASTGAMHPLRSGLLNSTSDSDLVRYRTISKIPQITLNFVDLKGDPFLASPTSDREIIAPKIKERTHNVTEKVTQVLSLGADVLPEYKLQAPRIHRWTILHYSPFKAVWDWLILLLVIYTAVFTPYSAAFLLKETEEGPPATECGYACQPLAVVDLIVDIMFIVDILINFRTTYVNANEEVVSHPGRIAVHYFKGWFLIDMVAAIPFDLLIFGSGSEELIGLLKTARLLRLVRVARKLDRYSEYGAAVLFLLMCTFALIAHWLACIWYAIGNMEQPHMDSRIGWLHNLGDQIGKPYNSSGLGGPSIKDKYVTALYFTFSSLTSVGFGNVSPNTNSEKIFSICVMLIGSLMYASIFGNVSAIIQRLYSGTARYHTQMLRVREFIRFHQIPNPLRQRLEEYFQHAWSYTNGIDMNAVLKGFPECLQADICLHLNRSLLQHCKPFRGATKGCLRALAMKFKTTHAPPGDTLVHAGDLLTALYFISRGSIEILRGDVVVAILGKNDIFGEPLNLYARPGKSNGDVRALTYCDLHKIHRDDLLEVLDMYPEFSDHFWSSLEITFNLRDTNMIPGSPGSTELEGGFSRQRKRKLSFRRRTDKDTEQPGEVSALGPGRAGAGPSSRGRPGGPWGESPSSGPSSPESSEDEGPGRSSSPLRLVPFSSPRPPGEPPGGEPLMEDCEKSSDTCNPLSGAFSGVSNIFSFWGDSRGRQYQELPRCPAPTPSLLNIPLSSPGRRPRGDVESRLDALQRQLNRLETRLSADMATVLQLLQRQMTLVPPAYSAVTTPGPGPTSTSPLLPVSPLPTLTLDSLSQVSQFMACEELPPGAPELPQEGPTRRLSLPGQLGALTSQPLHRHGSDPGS

The assay has as its target human ether-à-go-go-related gene (hERG) potassium channel (human, UniProt Q12809). Description: primary screen, population patch clamp on CHO cells stably expressing hERG; higher = less effect of the substance.
Take `Oc1ccc(Nc2nnc(-c3ccc(O)cc3)c3ccccc23)cc1`: the “hERG current change (%, negative = inhibition) at 10uM” value is 24.3%.

As for `O=C(Cn1nc(-c2ccccc2)ccc1=O)N1CCOCC1`, the “hERG current change (%, negative = inhibition) at 10uM” value is listed as -6.25%.

Take `Cc1[nH]n(-c2ccccc2)c(=O)c1CCO`: the “hERG current change (%, negative = inhibition) at 10uM” value stood at 13.7%.

Take `CCn1c(SCC(=O)Nc2cc(NC(C)=O)ccc2OC)nnc1-c1ccccn1`: the “hERG current change (%, negative = inhibition) at 10uM” value is reported as 4.03%.

In the case of `Cl.Nc1nc(-c2ccc3c(c2)OCCO3)cs1`, the “hERG current change (%, negative = inhibition) at 10uM” value was 19.4%.

For `COc1ccc(NC(=O)c2c(NC(=O)CCC(=O)O)sc(-c3ccccc3)c2C)cc1`, the “hERG current change (%, negative = inhibition) at 10uM” value stood at 5.27%.

`Cc1ccccc1C(=O)N1CCC(C(=O)Nc2cccc(F)c2)CC1`: the “hERG current change (%, negative = inhibition) at 10uM” value is on record as -3.49%.

As for `CCC(=O)N1CC(=O)Nc2ccc(Br)cc2C1c1ccccc1` (stereo not drawn), the “hERG current change (%, negative = inhibition) at 10uM” value is recorded as -11.6%.

For `COc1ccccc1N1CCN(CCCCNC(=O)c2ccc3ccccc3c2)CC1.Cl`, the “hERG current change (%, negative = inhibition) at 10uM” value is -79.6%.

Consider `Cc1ccc(NC(=O)CCn2cnc3ccccc3c2=O)c(C)c1`, for which the “hERG current change (%, negative = inhibition) at 10uM” value is listed as 6.65%.

Consider `Cc1ccc(C2CC(=O)C(C=NCCN3CCN(C(=S)Nc4ccc(F)cc4)CC3)=C(O)C2)cc1` (stereo not drawn), for which the “hERG current change (%, negative = inhibition) at 10uM” value is on record as -58.6%.

Turning to `CCn1c(SCC(=O)N/N=C/C=C\c2ccccc2[N+](=O)[O-])nc2ccccc21`, the “hERG current change (%, negative = inhibition) at 10uM” value was -63.8%.

`CCOC(=O)C1CCN(C(=O)CN(c2cc(Cl)ccc2OC)S(=O)(=O)c2ccccc2)CC1`: the “hERG current change (%, negative = inhibition) at 10uM” value is given as -67%.

In the case of `Cc1ccc(-n2ncc3c2CC(C)(C)CC3NC(=O)CCn2cncn2)cc1` (stereo not drawn), the “hERG current change (%, negative = inhibition) at 10uM” value was -76.8%.

Take `CCN1CCN(c2c(Cl)cccc2NC(=O)c2ccc([N+](=O)[O-])cc2)CC1`: the “hERG current change (%, negative = inhibition) at 10uM” value is reported as -72%.

On to `COc1ccccc1NC(=O)CCS(=O)(=O)c1ccccc1`, for which the “hERG current change (%, negative = inhibition) at 10uM” value turned out to be 12.7%.

`CCc1ccc(CC2(O)CC(C)N(C)CC2C)cc1` (stereo not drawn): the “hERG current change (%, negative = inhibition) at 10uM” value is recorded as -29.7%.

Consider `CC(=O)c1ccc(N2CCN(C(=O)/C=C/c3cccs3)CC2)cc1`, for which the “hERG current change (%, negative = inhibition) at 10uM” value is given as -25%.

As for `O=C(Nc1cccc(S(=O)(=O)Nc2ccccc2Cl)c1)c1ccc(Cl)nc1`, the “hERG current change (%, negative = inhibition) at 10uM” value is listed as -8.9%.

Regarding `CCc1ccccc1N/N=C(/C)c1c(O)cc(C)oc1=O`, the “hERG current change (%, negative = inhibition) at 10uM” value was -1.91%.

In the case of `Cc1ccc(N2CC(NC(=O)N3CCN(C(=O)c4ccco4)CC3)CC2=O)cc1` (stereo not drawn), the “hERG current change (%, negative = inhibition) at 10uM” value is listed as -52.6%.

For `Cc1cc(C)c(C(N)=O)c(Nc2ccc3c(c2)OCCO3)n1`, the “hERG current change (%, negative = inhibition) at 10uM” value is listed as 0.162%.

Take `O=S(=O)(c1cccc(-c2n[nH]c(=S)o2)c1)N1CCOCC1`: the “hERG current change (%, negative = inhibition) at 10uM” value is 14.9%.

Turning to `CC(=O)N=c1c(C#N)cc2c(=O)n3cccc(C)c3nc2n1Cc1ccco1`, the “hERG current change (%, negative = inhibition) at 10uM” value is given as -35.3%.

Take `CC(OC(=O)c1nn(C)c(=O)c2ccccc12)C(=O)Nc1ccc(S(N)(=O)=O)cc1` (stereo not drawn): the “hERG current change (%, negative = inhibition) at 10uM” value is 11.6%.

Take `O=C(NC1CCCCC1)N1CCC(n2c(=O)[nH]c3ccccc32)CC1`: the “hERG current change (%, negative = inhibition) at 10uM” value is 2.34%.

On to `N#Cc1ccc(OCC(=O)N2CCN(C(=O)c3ccco3)CC2)cc1`, for which the “hERG current change (%, negative = inhibition) at 10uM” value is listed as -71%.

Regarding `COc1ccc(C(=O)NCCc2ccccc2F)cc1OC1CCN(C(C)=O)CC1`, the “hERG current change (%, negative = inhibition) at 10uM” value came out at 4.19%.

On to `O=C1CC[C@H](OCc2ccccc2)CCN1[C@H](CSc1ccccc1)Cc1ccccc1`, for which the “hERG current change (%, negative = inhibition) at 10uM” value is reported as -51%.

On to `CCCOc1ccc(-c2nc(=S)[nH][nH]2)cc1`, for which the “hERG current change (%, negative = inhibition) at 10uM” value is recorded as 20.1%.

As to `O=C(NC1CCCC1)C(c1ccc(F)cc1)N(C(=O)c1csnn1)C1CCCC1` (stereo not drawn), the “hERG current change (%, negative = inhibition) at 10uM” value is 9.14%.

As to `COc1cccc(CN(C)CC2CCCN(CCc3ccccc3C)C2)c1` (stereo not drawn), the “hERG current change (%, negative = inhibition) at 10uM” value is -109%.

Consider `COc1cccc(-n2c(COc3ccccc3C)nnc2SCC(=O)O)c1`, for which the “hERG current change (%, negative = inhibition) at 10uM” value was 1.56%.

In the case of `COc1ccc(CCNC(=O)Cn2nnc(-c3ccccc3F)n2)cc1OC`, the “hERG current change (%, negative = inhibition) at 10uM” value is listed as 1.44%.

On to `O=C(COC(=O)c1cc([N+](=O)[O-])ccc1N1CCOCC1)c1ccc(Br)cc1`, for which the “hERG current change (%, negative = inhibition) at 10uM” value is on record as -44.6%.

Take `Cn1c(SCc2ccccc2C#N)nnc1-c1ccncc1`: the “hERG current change (%, negative = inhibition) at 10uM” value worked out at 7.11%.

With `Cl.O=c1[nH]c2ccccc2n1CCCN1CCCCC1`, the “hERG current change (%, negative = inhibition) at 10uM” value is listed as 16.5%.

Turning to `Cc1ccc(C2=CC(=O)C[C@H](c3ccc(F)cc3)C2)cc1`, the “hERG current change (%, negative = inhibition) at 10uM” value is 19.4%.

For the molecule `Cc1ccc(NC(=O)C2CCC(=O)N2C(=O)OCc2ccccc2)cc1` (stereo not drawn), the “hERG current change (%, negative = inhibition) at 10uM” value is given as -23.5%.

Turning to `CSc1cccc(NS(=O)(=O)c2ccc(-c3coc(C)n3)cc2)c1`, the “hERG current change (%, negative = inhibition) at 10uM” value is listed as 22.6%.

With `CCOCc1cc(CN2CCCC(CNC(=O)c3ccco3)C2)ccc1OC` (stereo not drawn), the “hERG current change (%, negative = inhibition) at 10uM” value is listed as -48.3%.

For the molecule `COc1ccc(C)cc1NS(=O)(=O)c1ccc2c(c1)oc(=O)n2C`, the “hERG current change (%, negative = inhibition) at 10uM” value is 16.2%.

In the case of `CCOc1ccccc1NS(=O)(=O)c1cc2c3c(c1)C(C)C(=O)N3CCC2` (stereo not drawn), the “hERG current change (%, negative = inhibition) at 10uM” value is on record as 5.26%.

Turning to `CC1CCCCN1c1ncnc2ccccc12.Cl` (stereo not drawn), the “hERG current change (%, negative = inhibition) at 10uM” value is reported as -7.46%.

Take `O=[N+]([O-])c1cc(S(=O)(=O)NCCc2ccccn2)ccc1Cl`: the “hERG current change (%, negative = inhibition) at 10uM” value came out at -21.8%.
